Bioassay records: PubChem, NMMLSC
LAP4 TOR yeast = alters LAP4-GFP fluorescence in TOR pathway yeast screen. S. cerevisiae LAP4-GFP multiplex, flow cytometry GFP, 3 h; median GFP as percent of DMSO wells. GFP response vs DMSO, % at 10 µM. actives 0.34% (n = 320,000). AID 2023;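 active = GFP response vs DMSO above a set limit, about the screen mean plus 3 SD, cut at about 150% in these data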
MEP2 TOR yeast = yeast TOR pathway MEP2-GFP modulation; S. cerevisiae MEP2-GFP strain, flow cytometry GFP, 3 h; 100% = DMSO control level; GFP response vs DMSO, % at 10 µM; actives 0.51% (n = 330,000);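 active = GFP response versus DMSO above a set limit, roughly screen mean plus 3 SD, cut at about 180% in these data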;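 note: median GFP fluorescence of the barcode-gated MEP2-GFP cells per well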
RPL19A TOR yeast = yeast TOR pathway RPL19A-GFP modulation; actives 0.3% (n = 330,000); S. cerevisiae RPL19A-GFP strain, flow cytometry, 3 h; active compounds read low; percent response vs DMSO, % at 10 µM;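 active = percent response vs DMSO below 50%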;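 note: median channel GFP fluorescence of the barcoded RPL19A-GFP strain; ratio of sample median GFP to plate DMSO average so 100% = DMSO; lower means less RPL19A-GFP as with rapamycin TOR inhibition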
AGP1 TOR yeast = yeast TOR pathway AGP1-GFP modulation; actives 0.02% (n = 320,000); GFP response vs DMSO, % at 10 µM; S. cerevisiae AGP1-GFP multiplex flow cytometry, 3 h; GFP as percent of DMSO wells;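 active = GFP response relative to DMSO above a set limit, near screen average plus 3 SD, cut at about 150% in these data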;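 note: median GFP channel fluorescence of the gated AGP1 strain per well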
CIT2 TOR yeast = alters CIT2-GFP fluorescence in TOR pathway yeast screen; S. cerevisiae CIT2-GFP strain, flow cytometry, 3 h; 100 means same as DMSO wells; GFP response vs DMSO, % at 10 µM; actives 0.065% (n = 320,000); AID 2029;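 active = GFP response relative to DMSO above a set limit, near the screen mean plus 3 SD, cut at about 150% in these data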;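 note: ratio of well median GFP fluorescence to mean of DMSO wells on the plate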
LAP4-GFP pick2 = reconfirmed LAP4-GFP TOR pathway modulator in yeast | S. cerevisiae LAP4-GFP strain, flow cytometry GFP, 3 h | AID 2621 | GFP response vs DMSO, % at 10 µM | actives 20% (n = 590) | shares compounds with LAP4 TOR yeast;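 active = GFP signal as percent of the solvent control above about 150%, meaning raised reporter expression, limit read from the data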;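 note: ratio of well median GFP fluorescence to plate DMSO mean so 100% = DMSO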
MEP2-GFP pick2 = second confirmation of modulators of TOR reporter MEP2-GFP in yeast | shares compounds with LAP4 TOR yeast | S. cerevisiae MEP2-GFP strain, flow cytometry GFP, 3 h | GFP response vs DMSO, % at 10 µM | actives 10% (n = 590) | AID 2622;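 active = GFP signal above 150% of the solvent control wells, that is a rise of more than half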;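 note: median channel GFP fluorescence of all gated yeast cells per well; ratio of median GFP to plate DMSO average so 100% = DMSO level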
RPL19A GFP CP2 = second confirmation of modulators of TOR reporter RPL19A-GFP in yeast; shares compounds with LAP4 TOR yeast; S. cerevisiae RPL19A-GFP strain, flow cytometry GFP, 3 h; active compounds read low; 100% means same as DMSO wells; GFP response vs DMSO, % at 10 µM; actives 3% (n = 590);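 active = under 65% GFP response relative to DMSO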;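 note: median GFP channel fluorescence per well over the all cells gate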
CIT2 GFP CP2 = reconfirmed modulator of CIT2-GFP TOR reporter in yeast. S. cerevisiae CIT2-GFP strain, flow cytometry GFP, 3 h; DMSO control wells read 100%. GFP response vs DMSO, % at 10 µM. shares compounds with LAP4 TOR yeast. AID 2624. actives 8% (n = 590);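 active = GFP response vs DMSO above about 150%, limit read from the data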;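 note: median green fluorescence per well over all gated yeast cells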
AGP1 GFP CP2 = second confirmation of modulators of TOR reporter AGP1-GFP in yeast. shares compounds with LAP4 TOR yeast. S. cerevisiae AGP1-GFP strain, flow cytometry GFP, 3 h. percent response vs DMSO, % at 10 µM. 590 tested, under 10 active;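 active = over 150 percent of DMSO response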;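 note: median GFP channel fluorescence over all cells without mother daughter split; sample median GFP divided by mean DMSO control so 100% equals DMSO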
Yeast autofluor = counter-screen for compound autofluorescence in yeast s288c cells | 610 tested, under 10 active | shares compounds with LAP4 TOR yeast | S. cerevisiae s288c, 520 nm autofluorescence, flow cytometry, 3 h; active compounds read high; zero means same as solvent-only cells | AID 2757 | fluorescence change (kMESF span) at 33 µM;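 active = fluorescence span over the dose series, or activity score, above about 33, limit read from the data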
Yeast autofl DR = TOR screen hit shows autofluorescence in yeast s288c. shares compounds with LAP4 TOR yeast. S. cerevisiae s288c parental, compound autofluorescence, flow cytometry, 3 h. fluorescence change (span) at 33 µM. 110 tested, under 10 active;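 active = fluorescence change span, or the activity score built from it, above 25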
TORC1 bypass = stops wildtype yeast growth while TORC1 bypass cells still grow. shares compounds with LAP4 TOR yeast. S. cerevisiae BY4741 spot growth rating, 48-72 h; active compounds read low. growth rating (0-3) at 30 µM. 120 tested, under 10 active;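 active = growth rating at most 1 for wild type yeast while the TORC1 bypass strain still grows fully, rated 3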
* = called active by the depositor; · = no result shown. Hits are enriched below; roughly 0.93% of the tested compounds scored in any of these assays.

SMILES	LAP4 TOR yeast	MEP2 TOR yeast	RPL19A TOR yeast	AGP1 TOR yeast	CIT2 TOR yeast	Yeast autofl DR	TORC1 bypass	others
O=C(CC(=O)c1ccccc1)Nc1ccc(Cl)cc1	127	122	114	106	103	·	·	LAP4-GFP pick2=100;MEP2-GFP pick2=103;RPL19A GFP CP2=103;CIT2 GFP CP2=92;AGP1 GFP CP2=98
COC(=O)C1CCN(c2ccc([N+](=O)[O-])cc2)CC1	102	95	94	97	96	·	·
COc1ccccc1CNC(=O)COC(=O)c1cc2ccccc2o1	102	100	100	104	105	·	·
Cc1ccc(Cn2c(=N)c(C(=O)NCc3ccco3)cc3c(=O)n4ccccc4nc32)cc1	97	155	71	19	102	·	·
COC(=O)c1ccc([C@H]2CC(=O)O2)cc1	115	96	102	94	95	·	·
Cc1ccc(S(=O)(=O)NCC(C)n2cncn2)cc1 (stereo unspecified)	87	102	92	87	97	·	·
C=CCOc1cccc(C(=O)/C=C2/C(=O)Nc3ccccc32)c1	127	118	93	105	105	·	·	Yeast autofluor=0
Clc1cc(Cl)cc(Nc2cc(Oc3cccc(Cl)c3)nc(NCc3ccccc3)n2)c1	·	·	·	·	·	0.16	3
O=C(Nc1ccc(N2CCOCC2)cc1)c1ccc(Cl)c(S(=O)(=O)N2CCCCC2)c1	94	91	94	92	95	·	·
Nc1cc(Oc2cccc(Cl)c2)nc(NCc2ccccc2)n1	·	·	·	·	·	0	0
Cc1ccc(S(=O)(=O)N2CCC(=O)N(CCOCc3ccc(F)cc3)CC2)cc1	119	88	91	75	68	·	·
O=C1C=C(c2ccccc2)C(=O)N1Nc1ccccc1	118	100	48*	67	74	·	·	Yeast autofluor=-0.1
O=C(NCC(c1cccs1)N1CCOCC1)C1CCN(S(=O)(=O)c2c(Cl)cccc2Cl)CC1 (stereo unspecified)	86	97	95	91	95	·	·
Cc1ccc(/C=C2/C(=O)ON=C2c2ccccc2)o1	257*	106	75	68	80	2	3	Yeast autofluor=4.7
O=C(O)c1ccc(NCc2cccc(Br)c2)cc1	159*	88	88	76	70	·	·	LAP4-GFP pick2=116;MEP2-GFP pick2=103;RPL19A GFP CP2=98;CIT2 GFP CP2=109;AGP1 GFP CP2=87
c1ccc(-c2cccc(-c3ccccn3)n2)nc1	319*	112	89	78	128	0	3	Yeast autofluor=0.61
COc1cc(S(=O)(=O)N2CCN(C(=O)c3ccco3)CC2)ccc1Cl	101	111	109	107	109	·	·
CC(C)(C)c1cc(NCc2ccccn2)n2ncc(-c3ccc(Cl)cc3)c2n1	110	103	98	100	81	·	·
O=C1c2ccccc2C(=O)N1SC1CCCCC1	68	78	59	70	56	·	·	LAP4-GFP pick2=96;MEP2-GFP pick2=116;RPL19A GFP CP2=101;CIT2 GFP CP2=115;AGP1 GFP CP2=101
c1ccc(N2CCN(Cc3ccnc4ccccc34)CC2)cc1	98	100	102	·	108	·	·
Cc1cc(OCC(=O)OCC(=O)NCc2ccc3c(c2)OCO3)ccc1Cl	103	108	103	105	104	·	·
Cc1cc(Nc2cc(Nc3ccccc3)nc(NCc3ccccc3)n2)n[nH]1	·	·	·	·	·	·	3
COCCOC(=O)c1c(NC(=O)CN2CCc3ccccc32)sc(C(N)=O)c1C	101	105	101	100	101	·	·
CC(=O)c1ccc(NC(=O)CN(C)CC(=O)Nc2cccc(F)c2)cc1	91	94	93	91	84	·	·
O=C(/C=C/c1ccc(O)cc1)c1ccc(O)cc1O	112	100	105	97	105	·	·
SMILES	LAP4 TOR yeast	MEP2 TOR yeast	RPL19A TOR yeast	AGP1 TOR yeast	CIT2 TOR yeast	Yeast autofl DR	TORC1 bypass	others
COCCCNC(=O)CC(NS(=O)(=O)c1ccc(Cl)cc1)c1ccco1 (stereo unspecified)	100	104	105	106	111	·	·
Cc1cccc(Oc2nc3ccccn3c(=O)c2/C=C(\C#N)C(=O)NC2CCS(=O)(=O)C2)c1C (stereo unspecified)	102	105	105	101	111	·	·
COc1cccc(OCc2nnc(SCC(=O)NNC(=O)C3CCCCC3)n2C)c1	102	95	98	102	100	·	·
NS(=O)(=O)c1c(Sc2ccccc2C(=O)O)ccc2ccccc12	101	106	107	103	102	·	·
CCOC(=O)CN1C(=O)CSc2ccc(S(=O)(=O)N3CCCC3)cc21	106	98	105	107	106	·	·
COc1cc(/C=C/C(=O)N2CCN(C)CC2)cc(S(=O)(=O)N2CCc3ccccc32)c1OC	91	125	62	26	99	·	·	LAP4-GFP pick2=103;MEP2-GFP pick2=100;RPL19A GFP CP2=100;CIT2 GFP CP2=98;AGP1 GFP CP2=100
COc1ccc(NC(=O)CSc2nnnn2C)cc1S(=O)(=O)N1CCCCC1	97	99	98	100	108	·	·
CCN(C(=O)Cn1c(=O)oc2cc(S(=O)(=O)N3CCCC3)ccc21)c1ccc(OC)cc1	114	504*	95	99	103	·	·	LAP4-GFP pick2=100;MEP2-GFP pick2=100;RPL19A GFP CP2=100;CIT2 GFP CP2=97;AGP1 GFP CP2=100
COC(=O)c1cccc(-c2cc(Nc3cc(C)[nH]n3)nc(NCc3ccccc3)n2)c1	·	·	·	·	·	·	3
CCCc1cc(N2CCN(c3ccccn3)CC2)n2nc(C)c(-c3ccccc3)c2n1	103	103	101	101	101	·	·	Yeast autofluor=0
Cc1cc(NC(=O)CSc2nnc(-c3ccncc3)n2-c2ccc(F)cc2)no1	98	135	63	75	91	·	·	LAP4-GFP pick2=100;MEP2-GFP pick2=103;RPL19A GFP CP2=100;CIT2 GFP CP2=97;AGP1 GFP CP2=97
CCn1c(=O)c([N+](=O)[O-])c(NCCN(C)C)c2ccccc21	100	111	102	108	91	·	·
O=C(O)CC(=O)Nc1cc(Cl)ccc1O	96	108	93	98	96	·	·	LAP4-GFP pick2=97;MEP2-GFP pick2=106;RPL19A GFP CP2=99;CIT2 GFP CP2=102;AGP1 GFP CP2=99
COC(=O)c1nc(-c2ccccc2)n[nH]1	100	106	102	97	86	·	·
